This passage reports Potency and outcome results from PubChem BioAssay (NCATS).

The structures appear in SMILES notation. Results filed as inconclusive are left out. The source made the active and inactive calls. Unless noted, the call rests on the fitted dose curve; in most records, active means well fitted curve in the direction sought with a large enough effect; inconclusive means small, poorly fitted or top-dose-only effect, or another doubt; inactive means no such curve, though single readings can be large; an effect the other way counts as inactive or inconclusive.

Assay [1] can be described thus: qHTS assay for measurement of the activity of small molecule inhibitors on Zika virus induced Caspase-3 activity in human iPSC derived neural progenitor cells (hNPCs) (AID 1224857). Further: nearly all actives have a fitted effect of over 65% in size. In outline: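 Zika virus (2 FFU/cell) infection of human iPSC-derived NPCs, 6 h, following 1 h compound preincubation. Read-out: Caspase-Glo 3/7 luminescence.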
The nature of assay [2]: qHTS assay for measurement of the activity of small molecule inhibitors on Zika virus induced Caspase-3 activity in human astrocytoma cells (AID 1224859). In outline: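 Caspase activation in ZIKV-infected SNB-19 cells (2 FFU/cell, 6 h) measured by Caspase-Glo 3/7 luminescence after 30 min RT; compound pre-incubated 1 h; normalised to uninfected and infected controls.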
On the technique in general: In qHTS, concentration-response curves come from the screen itself.

Assay [3] in a line: Natriuretic polypeptide receptor (hNpr1) antagonism - Pilot counterscreen GloSensor control cell line (AID 1347045; calls by dose curve; further: potency means the concentration at half of the fitted maximal effect). The gist of the method:
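The SNP-driven cGMP luminescence signal (50 uM, 20 min, room temperature) was measured in GloSensor HEK293 control cells. Compounds were tested as a LOPAC titration series and preincubated for 30-50 min.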

Assay [4] addresses Atrial natriuretic peptide receptor 1 (Homo sapiens) (UniProt P16066). Kind of assay: Natriuretic polypeptide receptor (hNpr1) antagonism - Pilot screen (AID 1347049; calls by dose curve;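 further: HEK293 cells with hNpr1 and GloSensor cGMP luciferase stimulated by 0.1 nM hNppA; agonist-evoked cGMP luminescence read 20 min after hNppA addition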; further: potency means the concentration at half of the fitted maximal effect). In outline:
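Receptor antagonism read as cGMP-dependent luminescence in hNpr1/pGS-40F HEK293 cells: pre-read after 30 min compound exposure, post-read 20 min after hNppA agonist at 0.1 nM final, all at room temperature, protected from light; A-71915 titration as control.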

The target in assay [5] is Atrial natriuretic peptide receptor 2 (Homo sapiens) (UniProt P20594). Kind of assay: Natriuretic polypeptide receptor (hNpr2) antagonism - Pilot subtype selectivity assay (AID 1347050; calls by dose curve; further: potency means the concentration at half of the fitted maximal effect). The gist of the method: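 Antagonist mode: compounds (LOPAC1280, seven 1:5 dilutions) added 30 min before 1 nM hNppC stimulation of hNpr2-HEK293 cGMP-sensor cells; luminescence read before and 20 min after agonist at ambient temperature.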
Chain of Atrial natriuretic peptide receptor 2 (Homo sapiens) (P20594 whole entry, looked up): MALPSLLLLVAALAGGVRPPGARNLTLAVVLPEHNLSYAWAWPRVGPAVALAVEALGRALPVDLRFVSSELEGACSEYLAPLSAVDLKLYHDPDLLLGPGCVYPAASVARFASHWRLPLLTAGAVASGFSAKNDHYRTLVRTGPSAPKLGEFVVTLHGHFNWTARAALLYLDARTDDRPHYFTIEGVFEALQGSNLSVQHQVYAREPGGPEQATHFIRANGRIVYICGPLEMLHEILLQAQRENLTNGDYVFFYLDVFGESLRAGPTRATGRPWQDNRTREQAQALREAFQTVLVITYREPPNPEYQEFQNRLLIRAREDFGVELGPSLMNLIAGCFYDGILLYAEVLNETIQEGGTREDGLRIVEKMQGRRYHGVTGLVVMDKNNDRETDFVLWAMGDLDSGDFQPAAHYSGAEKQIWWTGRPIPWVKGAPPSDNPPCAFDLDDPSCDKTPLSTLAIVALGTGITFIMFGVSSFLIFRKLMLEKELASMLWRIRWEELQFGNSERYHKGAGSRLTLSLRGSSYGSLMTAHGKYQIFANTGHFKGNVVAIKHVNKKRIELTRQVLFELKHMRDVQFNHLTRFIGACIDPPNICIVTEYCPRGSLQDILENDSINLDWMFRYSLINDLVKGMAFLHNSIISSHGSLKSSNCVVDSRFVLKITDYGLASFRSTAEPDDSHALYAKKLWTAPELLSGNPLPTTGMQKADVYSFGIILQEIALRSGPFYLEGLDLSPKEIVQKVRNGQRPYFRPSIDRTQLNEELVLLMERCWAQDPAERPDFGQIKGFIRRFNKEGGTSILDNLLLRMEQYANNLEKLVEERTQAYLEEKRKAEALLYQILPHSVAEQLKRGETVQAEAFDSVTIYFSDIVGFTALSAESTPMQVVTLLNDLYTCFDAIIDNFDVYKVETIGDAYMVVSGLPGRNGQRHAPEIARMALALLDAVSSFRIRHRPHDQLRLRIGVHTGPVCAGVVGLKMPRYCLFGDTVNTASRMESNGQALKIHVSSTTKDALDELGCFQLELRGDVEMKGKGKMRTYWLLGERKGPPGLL

The nature of assay [6]: NS1 protein of Zika virus - qHTS assay to identify small molecule inhibitors in human HEK 293 cells (AID 1347053). Further: series mostly up to about 46 µM; nearly all actives have a fitted effect of over 55% in size. In outline: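 In this cell-based screen, HEK 293 cultures received compound for one hour before Zika MR766 at MOI = 0.5. NS1 was quantified 24 hours later by TR-FRET, normalized to virus-free wells and infected wells.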
In assay [7] the target is T1, Tyrosine-protein phosphatase non-receptor type substrate 1 (Homo sapiens) + Leukocyte surface antigen CD47 (Homo sapiens) (UniProt P78324+Q08722). Kind of assay: CD47-SIRPalpha protein protein interaction - LANCE assay qHTS validation (AID 1347057; active means well fitted curve in the direction sought with a large enough effect in the signal ratio, with a control signal flat, not every such curve was filed as active; the % refers to the signal ratio; further: series mostly up to about 38 µM). The gist of the method: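 Inhibition of soluble CD47/SIRPalpha ectodomain association by titrated compounds, measured as 665/615 nm time-resolved FRET ratio after sequential 30 min room-temperature incubations.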
T1 sequence (P78324 whole entry, looked up, the tested form may be a part): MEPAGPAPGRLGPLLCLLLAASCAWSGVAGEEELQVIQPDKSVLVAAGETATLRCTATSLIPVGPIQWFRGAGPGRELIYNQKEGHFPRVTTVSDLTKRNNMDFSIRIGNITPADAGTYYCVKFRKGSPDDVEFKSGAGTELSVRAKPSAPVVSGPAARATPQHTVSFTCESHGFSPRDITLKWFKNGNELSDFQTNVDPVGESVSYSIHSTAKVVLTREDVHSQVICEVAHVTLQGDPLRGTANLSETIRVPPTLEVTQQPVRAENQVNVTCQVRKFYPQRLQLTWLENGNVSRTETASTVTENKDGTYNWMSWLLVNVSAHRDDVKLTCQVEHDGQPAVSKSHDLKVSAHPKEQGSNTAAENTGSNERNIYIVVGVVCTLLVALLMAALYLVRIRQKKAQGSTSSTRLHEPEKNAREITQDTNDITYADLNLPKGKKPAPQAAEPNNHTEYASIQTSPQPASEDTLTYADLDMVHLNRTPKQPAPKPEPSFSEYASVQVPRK
T1 sequence (Q08722 whole entry, looked up, the tested form may be a part): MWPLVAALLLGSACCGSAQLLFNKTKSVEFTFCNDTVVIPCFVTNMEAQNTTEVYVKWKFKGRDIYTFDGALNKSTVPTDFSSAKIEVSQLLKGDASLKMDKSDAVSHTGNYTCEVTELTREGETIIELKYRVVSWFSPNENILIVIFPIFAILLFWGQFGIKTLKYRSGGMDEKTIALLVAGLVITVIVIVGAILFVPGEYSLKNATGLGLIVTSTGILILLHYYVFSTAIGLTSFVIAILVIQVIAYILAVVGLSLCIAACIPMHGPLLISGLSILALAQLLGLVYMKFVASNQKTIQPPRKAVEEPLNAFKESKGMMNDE
(Time-resolved FRET reads energy transfer from a long-lived donor to a nearby acceptor.)

The target of assay [8] is T1, Tyrosine-protein phosphatase non-receptor type substrate 1 (Homo sapiens) + Leukocyte surface antigen CD47 (Homo sapiens). Kind of assay: CD47-SIRPalpha protein protein interaction - HTRF assay qHTS validation (AID 1347058; active means well fitted curve in the direction sought with a large enough effect in the signal ratio, not every such curve was filed as active; the % refers to the signal ratio; further: series mostly up to about 38 µM). The gist of the method:
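Soluble extracellular domains (6His-CD47, Avi-tag-biotinylated SIRPalpha) in PBS pH 7.4 with 0.05% IGEPAL CA-630. Compounds were preincubated 30 min at RT with CD47 and anti-His-Eu, then SIRPalpha and SAV-XL665 were added. TR-FRET 665/615 ratio.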

Assay [9] shares this target. Kind of assay: CD47-SIRPalpha protein protein interaction - Alpha assay qHTS validation (AID 1347059).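 Further: bead proximity luminescence from CD47 binding SIRPalpha after compound preincubation with SIRPalpha.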 In outline: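 AlphaScreen signal between CD47-His (12.5 nM) and biotin-SIRPalpha (25 nM) soluble extracellular domains, bead-captured via Ni-NTA and streptavidin. Compounds, in 7-point titrations, met SIRPalpha 30 min before CD47; PBS pH 7.4 with 0.05% IGEPAL.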
In assay [10] the target is Parathyroid hormone/parathyroid hormone-related peptide receptor (Homo sapiens) (UniProt Q03431). Kind of assay: qHTS for PTHR1 Agonists: Optimization Screen against the NCGC LOPAC library (AID 1347079).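 Further: GloSensor cAMP luminescence in HEK-293 GP2 cells expressing human PTHR1 with IBMX.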 The gist of the method: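 Signal increase flags agonism. GP2 cells, derived from HEK-293, express human PTHR1 and a GloSensor cAMP construct.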
Chain of Parathyroid hormone/parathyroid hormone-related peptide receptor (Homo sapiens) (Q03431 whole entry, looked up): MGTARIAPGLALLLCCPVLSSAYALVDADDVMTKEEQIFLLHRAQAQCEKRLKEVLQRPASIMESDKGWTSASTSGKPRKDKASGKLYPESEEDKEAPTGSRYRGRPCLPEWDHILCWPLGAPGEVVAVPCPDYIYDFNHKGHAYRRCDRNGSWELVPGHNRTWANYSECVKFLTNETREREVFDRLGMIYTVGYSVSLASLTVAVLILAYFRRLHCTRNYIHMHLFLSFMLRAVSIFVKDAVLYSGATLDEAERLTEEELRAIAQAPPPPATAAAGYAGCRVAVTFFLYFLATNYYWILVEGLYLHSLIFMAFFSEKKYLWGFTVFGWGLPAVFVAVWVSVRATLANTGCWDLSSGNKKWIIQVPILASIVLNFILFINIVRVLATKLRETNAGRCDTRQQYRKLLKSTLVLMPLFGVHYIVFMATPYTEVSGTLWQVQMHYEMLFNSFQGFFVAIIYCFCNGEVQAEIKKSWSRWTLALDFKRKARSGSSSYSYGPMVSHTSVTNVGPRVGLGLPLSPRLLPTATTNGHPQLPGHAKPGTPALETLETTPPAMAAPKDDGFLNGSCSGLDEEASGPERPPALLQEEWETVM
The test system of assay [11] is Zika virus NS2B-NS3 protease (unlinked). Kind of assay: Optimization of GU AMC qHTS for Zika virus inhibitors: Unlinked NS2B-NS3 protease assay (AID 1347151). Further: nearly all actives have a fitted effect of over 80% in size. Further: potency means the concentration at half of the fitted maximal effect. In outline: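 Unlinked protease (25 nM final); buffer 10 mM Tris-HCl pH 8.0 + 0.01% Tween 20; AMC substrate; 15 min RT, dark; Δfluorescence normalized to no-inhibitor/no-enzyme controls; 4-parameter Hill fit.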

The target in assay [12] is N-terminal Xaa-Pro-Lys N-methyltransferase 1 (Homo sapiens) (UniProt Q9BV86). Kind of assay: qHTS Assay for Inhibitors of N-terminal methyltransferase 1 (NTMT1): LOPAC validation of the NTMT1 SAHH-coupled ThioGlo3 Assay (AID 1347143).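 Further: SAH from peptide methylation measured as thiol fluorescence via SAHH coupling and ThioGlo3; nearly all actives have a fitted effect of over 70% in size.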 Further: potency means the concentration at half of the fitted maximal effect. The gist of the method: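 NTMT1 125nM + cpds (various conc.), 1 min RT; add SAM 100uM/SAHH 10uM/ThioGlo3 15uM (addition mix). SAHH-coupled thiol detection, Ex340/Em450, t0 and 30 min RT; signal normalized to background. LOPAC 1280-cpd pilot.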
Chain of N-terminal Xaa-Pro-Lys N-methyltransferase 1 (Homo sapiens) (Q9BV86 whole entry, looked up): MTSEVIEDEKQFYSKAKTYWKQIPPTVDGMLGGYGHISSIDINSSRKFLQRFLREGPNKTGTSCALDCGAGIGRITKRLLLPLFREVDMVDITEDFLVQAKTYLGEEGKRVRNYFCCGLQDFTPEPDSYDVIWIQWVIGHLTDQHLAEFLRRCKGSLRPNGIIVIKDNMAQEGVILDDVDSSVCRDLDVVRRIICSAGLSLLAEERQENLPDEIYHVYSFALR

A further assay concerns the target Furin (Homo sapiens) (UniProt P09958). Kind of assay: Furin counterscreen qHTS for Zika virus inhibitors (AID 1347149).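 Further: purified recombinant full-length human furin enzyme at 5 nM; fluorescence gain from furin cutting a BOC-RVRR-AMC peptide substrate over 15 min; top concentration of the series differs between compounds; nearly all actives have a fitted effect of over 70% in size.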 The gist of the method: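 Counterscreen measures cleavage of 2 microM BOC-RVRR-AMC, below its ~15 microM Km, by 5 nM full-length human furin at pH 7.0 after a 15-min compound preincubation. Inhibition derives from the 15-min fluorescence increase at 37C.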

In assay [13] the test system is Zika virus NS2B-NS3 protease (linked construct). Kind of assay: Confirmatory screen NINDS AMC qHTS for Zika virus inhibitors (AID 1347152).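 Further: AMC fluorescence gain from cleaved Bz-Nle-KRR-AMC substrate over 15 min; top concentration of the series differs between compounds; nearly all actives have a fitted effect of over 70% in size.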 In outline:
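Enzyme (1 nM, linked construct) was preincubated with compound for 15 minutes at room temperature in 10 mM Tris-HCl pH 8.0 with 0.01% Tween 20. Bz-Nle-Lys-Arg-Arg-AMC was then added to 10 microM, and AMC fluorescence was recorded immediately and after 15 minutes.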

Assay [14] deals with Zika virus NS2B-NS3 protease (unlinked complex). Kind of assay: Confirmatory screen GU AMC qHTS for Zika virus inhibitors (AID 1347153). Further: nearly all actives have a fitted effect of over 70% in size. In outline: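 Noncovalent NS2B hydrophilic domain/NS3 protease complex (25 nM) in 10 mM Tris-HCl pH 8.0, 0.01% Tween 20 was preincubated 15 min at room temperature with compounds. Then 10 µM AMC substrate (Km 18.3 µM) was added; fluorescence was read over 15 min and fitted to a 4-parameter Hill equation.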

Chain of Atrial natriuretic peptide receptor 1 (Homo sapiens) (P16066 whole entry, looked up): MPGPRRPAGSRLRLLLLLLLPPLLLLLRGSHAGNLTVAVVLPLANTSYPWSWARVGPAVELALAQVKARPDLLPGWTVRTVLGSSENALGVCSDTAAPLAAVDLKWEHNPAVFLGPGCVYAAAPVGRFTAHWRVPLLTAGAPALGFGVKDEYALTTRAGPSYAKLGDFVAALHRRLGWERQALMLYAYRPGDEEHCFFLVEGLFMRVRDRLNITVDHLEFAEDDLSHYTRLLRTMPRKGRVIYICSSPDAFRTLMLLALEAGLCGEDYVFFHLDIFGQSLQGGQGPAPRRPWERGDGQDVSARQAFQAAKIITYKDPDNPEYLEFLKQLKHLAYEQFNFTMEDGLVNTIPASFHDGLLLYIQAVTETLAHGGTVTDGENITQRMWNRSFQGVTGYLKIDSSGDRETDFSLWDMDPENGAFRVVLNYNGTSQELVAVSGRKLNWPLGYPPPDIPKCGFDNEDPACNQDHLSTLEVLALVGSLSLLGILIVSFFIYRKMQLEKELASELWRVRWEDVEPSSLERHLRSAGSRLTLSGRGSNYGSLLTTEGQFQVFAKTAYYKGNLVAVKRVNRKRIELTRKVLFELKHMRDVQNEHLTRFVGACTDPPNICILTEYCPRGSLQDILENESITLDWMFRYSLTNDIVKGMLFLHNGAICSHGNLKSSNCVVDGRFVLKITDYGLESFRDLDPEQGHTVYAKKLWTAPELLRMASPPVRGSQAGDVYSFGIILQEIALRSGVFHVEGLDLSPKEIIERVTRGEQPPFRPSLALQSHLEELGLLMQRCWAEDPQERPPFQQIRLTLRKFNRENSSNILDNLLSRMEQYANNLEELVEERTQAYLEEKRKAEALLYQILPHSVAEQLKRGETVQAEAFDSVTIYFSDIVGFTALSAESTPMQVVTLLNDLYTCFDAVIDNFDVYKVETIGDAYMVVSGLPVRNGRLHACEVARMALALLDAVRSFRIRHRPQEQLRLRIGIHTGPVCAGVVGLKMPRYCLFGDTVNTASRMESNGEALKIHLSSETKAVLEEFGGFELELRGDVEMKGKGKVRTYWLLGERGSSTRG
Chain of Furin (Homo sapiens) (P09958 whole entry, looked up): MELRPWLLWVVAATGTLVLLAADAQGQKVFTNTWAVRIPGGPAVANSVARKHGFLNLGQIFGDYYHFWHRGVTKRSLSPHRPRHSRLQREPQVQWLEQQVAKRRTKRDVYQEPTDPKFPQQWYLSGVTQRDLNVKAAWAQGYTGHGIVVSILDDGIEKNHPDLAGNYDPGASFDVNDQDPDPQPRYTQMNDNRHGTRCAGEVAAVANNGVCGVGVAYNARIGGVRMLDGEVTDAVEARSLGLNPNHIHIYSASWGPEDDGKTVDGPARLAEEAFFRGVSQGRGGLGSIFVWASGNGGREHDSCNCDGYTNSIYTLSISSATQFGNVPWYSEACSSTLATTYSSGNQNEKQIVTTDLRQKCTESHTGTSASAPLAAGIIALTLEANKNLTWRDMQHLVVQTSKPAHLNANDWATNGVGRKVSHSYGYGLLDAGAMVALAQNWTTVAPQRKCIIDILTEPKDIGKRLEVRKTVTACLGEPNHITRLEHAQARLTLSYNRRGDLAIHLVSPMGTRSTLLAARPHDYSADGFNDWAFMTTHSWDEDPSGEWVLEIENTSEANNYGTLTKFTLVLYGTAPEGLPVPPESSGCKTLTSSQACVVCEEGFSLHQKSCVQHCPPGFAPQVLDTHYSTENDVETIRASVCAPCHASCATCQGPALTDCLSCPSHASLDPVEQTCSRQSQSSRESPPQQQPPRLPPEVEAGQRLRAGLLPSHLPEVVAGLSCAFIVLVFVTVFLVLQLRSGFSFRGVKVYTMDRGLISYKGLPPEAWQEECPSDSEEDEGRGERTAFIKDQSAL

`NCC(O)c1ccc(O)c(O)c1` (stereo unspecified): the Potency result in assay [1], in [2], in assay [3], in assay [4], in [5] and in assay [6] was “inactive” each time. Further, the Potency result in [7], in assay [9], in assay [10] and in assay [11] was “inactive” in each case. Moreover, the outcome in [8] was inactive.
As to `Nc1nc2c(cnn2CCc2ccccc2)c2nc(-c3ccco3)nn12`, the Potency entry in assay [1], in [2], in assay [3], in assay [4], in [5] and in [6] was “inactive” each time. Also, the Potency result in assay [7], in assay [9] and in assay [10] was “inactive” throughout. Moreover, in assay [8], the result was inactive. In addition, the Potency in assay [11] is 23.8 µM (active).
For `CC1CNCCN1S(=O)(=O)c1cccc2cnccc12` (stereo unspecified), the Potency result in assay [1], in assay [2], in [3], in [4], in assay [5] and in assay [6] was “inactive” throughout. The Potency result in assay [7], in [9], in [10], in [12] and in [11] was “inactive” in each case. Besides, in assay [8], the result was inactive.
Take `CCCc1c(OCCCOc2ccc(OCC(=O)O)cc2)ccc(C(C)=O)c1O`: the Potency entry in assay [1], in assay [2], in [3], in assay [4], in [5] and in [6] was “inactive” in each case. Besides, the Potency entry (in assay [7]; in assay [9]; in [10]; in the assay with Furin (Homo sapiens)) was “inactive” throughout. Besides, the outcome in [8] was inactive.
In the case of `NCCNS(=O)(=O)c1cccc2c(Cl)cccc12`, the Potency result in assay [1], in assay [2], in [3], in [4], in assay [5] and in assay [6] was “inactive” in each case. Further, the Potency entry in assay [7], in assay [9], in [10] and in [11] was “inactive” in each case. The result in [8] was inactive.
Take `O=C(O)/C=C/c1cnc[nH]1`: the Potency result in assay [1], in [2], in [3], in assay [4], in assay [5] and in assay [6] was “inactive” in each case. Besides, the Potency entry in [7], in assay [9], in [10], in [12] and in [11] was “inactive” throughout. Further, the outcome in assay [8] was inactive.
Turning to `NC(N)=N[C@@H](CCC(=O)O)C(=O)O`, the Potency result in [1], in [2], in assay [3], in assay [4], in assay [5] and in assay [6] was “inactive” throughout. Besides, the Potency entry in [7], in assay [9], in assay [10], in assay [12] and in [11] was “inactive” in each case. The outcome in assay [8] was inactive.
For the compound `Cn1c(=O)[nH]c2ncn(C)c2c1=O`, the Potency entry in assay [1], in [2], in assay [3], in [4], in [5] and in assay [6] was “inactive” throughout. The Potency entry in assay [7], in assay [9], in assay [10], in assay [12] and in assay [11] was “inactive” each time. In [8], the result was inactive.
Regarding `COc1ccccc1N1CCN(CCCNc2c(C)c(=O)n(C)c(=O)n2C)CC1`, the Potency result in assay [1], in assay [2], in assay [3], in [4], in [5] and in [6] was “inactive” throughout. Besides, the Potency result (in [7]; in assay [9]; in assay [10]; with Furin (Homo sapiens); in [13]; in [14]) was “inactive” in each case. In assay [8], the result was inactive.
Turning to `NC(=O)c1ccccc1`, the Potency result in assay [1], in [2], in assay [3], in assay [4], in assay [5] and in [6] was “inactive” each time. Also, the Potency entry in assay [7], in assay [9], in [10], in assay [12] and in assay [11] was “inactive” in each case. In addition, in assay [8], the outcome was inactive.
Take `Cn1c(=O)c2c(nc(/C=C/c3cccc(Cl)c3)n2C)n(C)c1=O`: the Potency entry in assay [1], in [2], in assay [3], in assay [4], in assay [5] and in assay [6] was “inactive” in each case. For the same compound, the Potency entry in [7], in [9] and in [10] was “inactive” in each case. In addition, the result in assay [8] was inactive. Further, the Potency in [11] is 11.9 µM (active).
For the compound `C=C(C)C1CC=C(C(=O)O)CC1` (stereo unspecified), the Potency result in [1], in [2], in assay [3], in [4], in [5] and in assay [6] was “inactive” in each case. Also, the Potency result in [7], in assay [9], in assay [10], in assay [12] and in [11] was “inactive” each time. Besides, the outcome in assay [8] was inactive.
On to `CN(C)C(=O)/N=N/C(=O)N(C)C`, for which the Potency result in assay [1], in assay [2], in assay [3], in assay [4], in [5] and in assay [6] was “inactive” throughout. Besides, the Potency result in assay [7], in [9], in assay [10] and in assay [11] was “inactive” in each case. Also, the Potency in assay [12] is 7.08 µM (active).
In the case of `O=c1onc2cnc3ccccc3n12`, the Potency entry in [1], in assay [2], in [4], in assay [5], in assay [6] and in assay [7] was “inactive” in each case. The Potency entry in [9] and in assay [10] was “inactive” throughout. For the same compound, the results for the Potency in assay [3], in [12] and in assay [11] were 0.261 µM (active), 56.2 µM (active) and 26.7 µM (active), respectively.
Regarding `COc1cc(/C=C(\C#N)C(=O)Nc2nnc(C(F)(F)F)s2)ccc1OCc1ccc(C(F)(F)F)cc1C(F)(F)F`, the Potency result in [1], in assay [2], in assay [6], in [7] and in [10] was “inactive” in each case. Also, the Potency is 14.7 µM (active) in assay [3]; 23.9 µM (active) in assay [4]; 16.5 µM (active) in [5]; 56.2 µM (active) in [12]; 2.12 µM (active) in assay [11]; 15.2 µM (active) in assay [14]. Moreover, the result in [8] was inactive.
`O=C(O)/C(=C/c1c(C(=O)O)[nH]c2cc(Cl)cc(Cl)c12)c1ccccc1`: the Potency entry in assay [1], in assay [2], in assay [3], in assay [4], in [5] and in [6] was “inactive” throughout. Moreover, the Potency result in assay [7], in assay [9], in assay [10], in assay [12] and in [11] was “inactive” throughout.
Regarding `COC(=O)C1=C(C)NC(C)=C([N+](=O)[O-])C1c1ccccc1C(F)(F)F` (stereo unspecified), the Potency result in [1], in assay [2], in assay [3], in [4], in assay [5] and in assay [6] was “inactive” each time. Further, the Potency entry in assay [7], in assay [9], in assay [10] and in assay [12] was “inactive” in each case.
`c1ccc(C(NCc2cccnc2)(c2ccccc2)c2ccccc2)cc1`: the Potency result in assay [1], in assay [2], in assay [3], in assay [4], in [5] and in assay [6] was “inactive” each time. Further, the Potency result in assay [7], in assay [9], in [10], in assay [12] and in assay [11] was “inactive” in each case.
